Among the data in PubChem BioAssay AID540259 (Broad Institute, 2011) are outcome values, retold here.

Results with a measured potency or affinity are listed apart. The source made the active and inactive calls.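 How the source made its calls: active means cell killing, meaning signal decrease, with fitted half-maximal dose at or below ten times the top valid tested dose; inconclusive means poor fit, or flat curve with 30 to 70% signal loss; inactive means the rest.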

A short description of this assay: HeLa cell cytotoxicity, dose response, cytotoxicity control for MITF activator project, CellTiter-Glo luminescence, cherry-pick samples (AID 540259). The following applies: HeLa viability, CellTiter-Glo ATP luminescence, 24 h; series mostly up to 35 µM. In general terms: Cellular ATP, detected with luciferase, serves as a proxy for viable cell number.
Regarding `O=c1c(-c2ccc(O)cc2)coc2cc(O)cc(O)c12`, the compound was classed as inactive.
The entry for `c1cncc(-c2nc3ccccc3s2)c1` is “inactive”; for `COc1cc(/C=C/c2noc(-c3ccccc3O)n2)ccc1OC(C)=O` it is “inactive”; for `Nc1ccc(-c2nnc(-c3ccc(N)cc3)o2)cc1` it is “inactive”.
The entry for `COc1ccc(NC(=O)CCCn2c(=O)oc3ccccc32)cc1Cl` is “inactive”; for `COc1ccc(-c2cn3nc(C)c(C)nc3n2)cc1OC` it is “inactive”.
Consider `COc1ccc(Oc2ncnc3sccc23)cc1`, for which the call was inactive.
Take `COc1ccc2cc(C(N)=O)c(=Nc3ccccc3)oc2c1`: the outcome was inactive.
The entry for `Clc1ccc(-c2cnnc(-c3ccccn3)n2)cc1` is “inactive”; for `COc1ccc(/C(C)=N/Nc2nncc3ccccc23)cc1` it is “inactive”.
Under `CCS(=O)(=O)N1Cc2ccccc2CC1C(=O)NCc1cccc(OC)c1` (configuration not stated) stands “inactive”; under `CCC(=O)Nc1sc(C(=O)Nc2ccccc2F)c(C)c1C(=O)OC`, “inactive”; under `COc1cc(SC)ccc1C(=O)NCC1CCCCC1`, “inactive”.
Turning to `Cn1c2ccccc2c(=O)c2cc(C#Cc3ccccn3)ccc21`, the call was inactive.
Consider `CCN(CC)c1ccc(-c2nc3cnccc3n2C)cc1`, for which the result was inactive.
As to `Cc1ccc(CNc2nc(C)cs2)cc1`, the compound was called inactive.
In the case of `CC(C)(C)c1ccc(-c2noc(-c3ccno3)n2)cc1`, the outcome was inactive.
Under `COCc1nn2c(N)c(-c3ccccc3)cnc2c1-c1ccccc1` stands “inactive”.
Under `C/C(=C\c1ccc(N)cc1)c1nc2ccccc2[nH]1` stands “inactive”.
`COC(=O)C(Cc1ccc(O)cc1)N1Cc2ccccc2C1=O` (configuration not stated): the compound was called inactive.
With `COc1ccccc1Nc1nc(C)cs1`, the outcome was inactive.
Under `Cc1nc2cc3nc(C)sc3cc2s1` stands “inactive”; under `Nc1nc2ccccc2cc1-c1cccs1`, “inactive”.
The entry for `Cc1cc(Cl)ccc1OCc1cn2cccnc2n1` is “inactive”.
The entry for `CCc1nnc(NS(=O)(=O)c2ccc(NC(=O)c3cccc(Cl)c3)cc2)s1` is “inactive”; for `COc1ccc2cc(-c3csc(-c4cccnc4)n3)ccc2c1` it is “inactive”; for `CC(C)c1ccc(CNc2ncc(Br)cn2)cc1` it is “inactive”.
In the case of `CSc1ccccc1OCc1cc(C(=O)N[C@H]2CCCCNC2=O)no1`, the result was inactive.
For the compound `Nc1c(C(=O)C2CC2)sc2nc3c(cc12)CCC3`, the result was inactive.
The entry for `Cc1cc(C(=O)Cn2nc(C(=O)O)c3ccccc3c2=O)c(C)n1CC(F)(F)F` is “inactive”.
Under `O=C(N/N=C/c1ccsc1)c1ccc2c(c1)OCO2` stands “inactive”; under `O=C(c1noc2c1CCCC2)N1CCc2ccccc2C1`, “inactive”.
As for `COc1ccc(NC(=S)c2ccccc2)cc1`, the compound was called inactive.
With `Cc1cc(C)n2nc(SCN3C(=O)c4ccccc4C3=O)nc2n1`, the result was inactive.
Under `O=C(Oc1ccc2ccccc2c1Cl)N1CCCCCC1` stands “inactive”.
`Cc1cccc(Nc2nc3c(s2)CCCC3)c1`: the compound was called inactive.
Turning to `Cc1[nH]n(-c2cccc(Cl)c2)c(=O)c1C=NCC(C)C`, the call was inactive.
